An excerpt weighted towards active compounds, which were near 3.5% of everything screened.
Anthrax LF prot = Bacillus anthracis LF protease inhibitors, primary screen, biochemical, multiplex microsphere, MLPCN library; AID 588501, 2011; 360,000 tested, 0.12% active; inhibition, % at 10 µM; Lethal factor (Bacillus anthracis), P15917; multiplex microsphere protease cleavage assay; note: plate controls were buffer without enzyme for full effect and enzyme alone for no effect
Vc quorum ag-1 = inducers of Vibrio cholerae quorum light production without autoinducers, primary screen, BH1578 luxS cqsA deficient, single point; 350,000 tested, 0.16% active; V. cholerae BH1578 lux reporter, luminescence, 6 h; activation, % at 18.7 µM; AID 588436, 2011; in the data active = activation mostly above about 9.7%, no sharp cut-off; inconclusive = no clear call, values can overlap the other calls; inactive = mostly below about 3.7%
BoNT-F LC inh = BoNT/F light chain protease inhibitors, primary screen, biochemical, flow cytometry, MLPCN library. Multiplex microsphere protease cleavage assay. inhibition, % at 10 µM. AID 588497, 2011. Botulinum neurotoxin type F light chain protease (Clostridium botulinum). 360,000 tested, 0.22% active; in the data active = inhibition above about 35%, passing the limit was not always enough; inconclusive = no clear call, values can overlap the other calls; note: plate controls were buffer without enzyme for full effect and enzyme alone for no effect
Bead autofluor = counter-screen for toxin protease inhibitors: compound fluorescence | compound autofluorescence counterscreen, microsphere flow cytometry; hits give high values | fluorescence intensity (no concentration beside the values) | 360,000 tested, 3.1% active; in the data active = fluorescence intensity above about 16000; inconclusive = no clear call, values can overlap the other calls
BoNT-A LC inh2 = BoNT/A light chain protease inhibitors, primary screen, biochemical, flow cytometry, MLPCN library; Botulinum neurotoxin type A light chain protease (Clostridium botulinum A str. ATCC 3502); multiplex microsphere protease substrate cleavage; inhibition, % at 10 µM; 360,000 tested, 0.17% active; note: plate controls were buffer without enzyme for full effect and enzyme alone for no effect
Vc quorum ag-2 = V. cholerae lux activation without autoinducers – BH1578 luxS cqsA deficient, cherry-pick, plate reader, dose response. shares compounds with Vc quorum ag-1. V. cholerae BH1578 lux reporter, luminescence, 6 h. activation, % at 50 µM. 620 tested, under 10 active. AID 602243, 2012; call rule not given here
An asterisk follows results filed as active; i = inactive; ? = inconclusive; · = not tested or not shown; + = active, no number. Cut-off read from the data, not from the text of the source, unless noted: active = inhibition above about 30%; inconclusive = no clear call, values can overlap the other calls; inactive = below that.

SMILES | Anthrax LF prot | Vc quorum ag-1 | BoNT-F LC inh | Bead autofluor | BoNT-A LC inh2 | Vc quorum ag-2
CC(C)NC(=O)c1cnc(Sc2ncc(C(F)(F)F)cc2Cl)n1C | 2 | 12 | 2 | 2671 | 0 | 0
COP(=O)(OC)C(NC(=O)C(C)(C)C)=C(Cl)Cl | 3 | 0 | 1 | 9697 | 0 | ·
Nc1nnc(-c2ccc(Cl)cc2Cl)s1 | -1 | 470* | -8 | 4626 | 0 | 69
Cc1nn(C)c2ncc(C(N)=O)c(Oc3ccc(Cl)cc3)c12 | ? | 0 | 14 | 3506 | -1 | ·
COc1ccccc1NC(=O)CN1CCN(C(=O)C2CCCO2)CC1 (stereo not drawn) | -4 | 22 | -8 | 5140 | -1 | 6
CCN(CC)S(=O)(=O)c1cc(C(=O)O)ccc1Cl | -4 | 7 | -10 | 10783 | 0 | ·
O=C(NCCN1CCOCC1)c1cccc(NS(=O)(=O)c2ccc(Br)cc2)c1 | -1 | 23* | -6 | ? | 0 | 14
C=CCNC(=O)CCCOc1ccc(C)cc1 | -2 | 35* | 7 | 2744 | 0 | 10
Cc1nn(-c2ccccc2)c(C)c1NC(=O)COC(=O)c1cccc(OC(F)F)c1 | 1 | 26 | -4 | 5741 | 1 | 0
CC(C)[C@H](NC(N)=O)C(=O)Nc1cccc(S(=O)(=O)N2CCOCC2)c1 | -6 | -2 | -1 | 4369 | -1 | ·
Cc1cc(C)c(S(C)(=O)=O)c(Oc2ccc(C(C)(C)C)cc2)n1 | -7 | 12 | 1 | ? | 0 | 0
COc1ccc(OC)c(S(=O)(=O)N2CCC(C(=O)N3CCc4ccccc4C3)CC2)c1 | -8 | 12 | -10 | 3191 | 0 | 2
O=C(NCc1ccco1)C1CCCN(S(=O)(=O)c2cc(Cl)ccc2Cl)C1 (stereo not drawn) | 0 | i | 0 | ? | 1 | ·
COc1ccc(CCNC(=O)c2nnn(-c3ccc4c(c3)OCCO4)c2N)cc1OC | 8 | 7.6* | 0 | 8629 | 1 | 1
COc1ccc(OCc2nnc3n2N=C(c2ccc(OC)cc2)CS3)cc1 | -2 | 27 | -1 | 6230 | 0 | 3
COc1ccccc1NC(=O)CN1CCN(c2ccccc2F)CC1 | -2 | 35* | -3 | 2226 | 0 | 96
O=C(Cn1cccc1C(=O)c1ccccc1)NCCN1CCCCCC1 | -1 | 12 | -1 | 3570 | 1 | 0
CC(C)(C)NC(=O)CSc1nc2ccccc2n1-c1ccccc1 | -3 | i | -12 | 4780 | 0 | ·
CCC(CC)c1nnc(NC(=O)COc2ccc3c(C)cc(=O)oc3c2)s1 | 0 | 25 | -23 | 9685 | -2 | 0
COc1cc(CNn2nnnc2N)cc(Br)c1OCC(=O)NC(C)(C)C | 3 | i | -8 | 5781 | -1 | ·
CCCCn1c(-c2csc(CC)c2)n[nH]c1=S | -1 | 0 | 0 | 2578 | 0 | ·
Cc1ccc(CNS(=O)(=O)c2ccc3c(c2)OCCO3)cc1 | -2 | 0 | -4 | 11288 | 0 | ·
CC(=O)Nc1ccc(NC(=O)C(C)OC(=O)c2ccc(C)s2)cc1 (stereo not drawn) | -2 | i | -2 | 5026 | 0 | ·
COc1cc(NC(=O)c2ccccc2)c(OC)cc1NC(=O)CN1C(=O)N(C)C2(CCCCC2)C1=O | 1 | 14 | 2 | 5947 | 2 | 1
COc1ccccc1NS(=O)(=O)c1cccc(C(=O)NCC(c2ccco2)N2CCCCC2)c1 (stereo not drawn) | -2 | 14 | -1 | 4475 | 4 | 0
SMILES | Anthrax LF prot | Vc quorum ag-1 | BoNT-F LC inh | Bead autofluor | BoNT-A LC inh2 | Vc quorum ag-2
CC1=C(C(=O)Nc2ccccn2)C(c2ccc(Cl)cc2)NC(=S)N1 (stereo not drawn) | -2 | i | -2 | 4490 | 0 | ·
COCCNC(=S)N(CCCO)Cc1cc2cc3c(cc2[nH]c1=O)OCCO3 | -8 | 389* | 8 | 4252 | -1 | 2
O=C(NCc1ccco1)C1CCCN1S(=O)(=O)c1ccc2ccccc2c1 (stereo not drawn) | 0 | 14 | 4 | 8087 | 0 | 0
CN(C)c1nc(N)ncc1-c1ccc(Oc2ccccc2)cc1 | 10 | 53* | -7 | 3290 | 0 | 7
Cc1ccc2c(CN3CCN(c4ccccc4)CC3)cc(=O)oc2c1 | -8 | · | 2 | 5896 | 0 | ·
COc1ccc2cc3cc(C(=O)NCCN4CCc5ccccc5C4)sc3nc2c1 | 0 | 0 | -3 | 2574 | 2 | ·
CCCCCc1c(C)nc(N2CCc3ccccc3C2)[nH]c1=O | 0 | 25* | 0 | 10025 | 0 | 15
COc1ccccc1CNC(=O)COC(=O)c1n[nH]c2ccccc12 | 7 | 12 | -4 | 3275 | 0 | 2
Cc1cc(NC(=O)CSCC(=O)N(C)Cc2ccc(Cl)c(Cl)c2)no1 | 1 | -12 | 6 | 5307 | 1 | ·
O=C(c1cn(-c2ccccc2)nc1-c1cccs1)N1CCOCC1 | -3 | 25* | 0 | 2143 | 0 | 0
O=C(NCc1nc(-c2ccccc2)no1)c1cccs1 | -4 | 179* | -2 | 9851 | -1 | 45
CCN(CC(=O)Nc1c(F)cccc1F)C(=O)c1ccc(C)c(S(=O)(=O)N2CCCCC2)c1 | -4 | 2 | -8 | 5552 | 1 | 0
CCn1nc(NC(=O)c2ccco2)c2cc3ccccc3nc21 | 0 | 40* | -2 | 16504* | 0 | 216
CC12CCC(=O)N1C(C(=O)NNC(=O)COc1ccc(Br)cc1)CS2 (stereo not drawn) | 1 | 12 | 10 | ? | 6 | 0
Cn1c(=O)oc2cc(S(=O)(=O)N3CCN(c4ccc(F)cc4)CC3)ccc21 | -3 | 97* | -1 | 3649 | 0 | 4
COc1ccccc1NC(=O)c1nn(-c2ccc(Cl)cc2)ccc1=O | 1 | 25* | 7 | 2619 | 1 | 1
CCOC(=O)CC(=O)CSc1nc2ccccc2c(=O)n1-c1ccc(C(=O)N2CCOCC2)cc1 | 0 | 0 | 0 | 10639 | 0 | ·
CCCc1cc(=O)[nH]c(Nc2ccc(N3CCCCC3)cc2)n1 | -9 | + | -14 | 20834* | 2 | i
Cc1ccc(Oc2nccc(-c3ccc(Cl)cc3)n2)cc1 | 5 | 12 | 2 | 3222 | -1 | 0
COc1ccc(C(=O)CSc2nnc(Cc3ccccc3)o2)cc1 | -6 | i | 6 | 5554 | 0 | ·
COC(=O)c1ccc(-c2nc3cc(Cl)c(N)cc3s2)cc1 | 1 | 25* | -3 | 2362 | 1 | 0
Nc1ccc(S(=O)(=O)N2CCC(Cc3ccccc3)CC2)cc1 | 7 | 0 | -31 | 4111 | -5 | ·
CC1=CC2(C)NC(=O)C(C)C12 (stereo not drawn) | -6 | -4 | -5 | 3810 | 0 | ·

Screening data: PubChem BioAssay, several laboratories
